Assay results published in PubChem BioAssay (Tox21).
Results filed as inconclusive are left out. A number with no mark means an inactive call. Active and inactive are the calls of the source. Calls follow the shape of the dose curve; as a rule, active = well fitted cell-killing curve with a large enough effect in the repeat runs; inconclusive = weak or mixed curves, or effect the other way; inactive = flat fitted curve, though single readings scatter.

assay: qHTS assay to identify small molecule agonists of the sonic hedgehog signaling (Shh) pathway - cell viability counter screen (AID 1259366); conditions: NIH/3T3 Gli1-Luc viability, CellTiter-Fluor, 24 h; series mostly up to 92.4 µM; viability change, negative = cytotoxic: at the top concentration; also: nearly all actives have a fitted effect of over 50% in size
From the text: National Center for Advancing Translational Sciences [NCATS]
NIH Chemical Genomics Center [NCGC]
U.S. Environmental Protection Agency [EPA]
National Institutes of Environmental Health Sciences [NIEHS]
National Toxicology Program [NTP]
U.S. Food and Drug Administration [FDA]
The sonic hedgehog (Shh) pathway is essential for normal embryonic development. Dysregulation of the Shh pathway can cause severe developmental defects in organs. Therefore chemicals that interfere with the pathway are potential developmental toxicants. A cell line designated 3T3Gli1-Luc (DMB/OARSA/CFSAN/FDA, Laurel, MD), a NIH/3T3 derived clone containing stably integrated Gli1-Luc reporter is used to detect chemical interference of the Shh pathway, by changes in the expression of the firefly Luc gene under the control of the Gli1 transcriptional response element. This cell line was used to screen Tox21 libraries for identifying and prioritizing the potential developmental toxicants that interfere Shh pathway. The cytotoxicity of the compounds was tested in parallel by measuring the cell viability using CellTiter-Fluor assay system (Promega, Madison, WI) in the same wells.
Tox21 Assay Protocol Summary:
3T3 Gli1-Luc cells were dispensed at 2,000 per well in 5uL of culture medium into white solid bottom 1536-well plates (Greiner Bio-One, Monroe, NC) using a Multidrop Combi (Thermo Scientific, Waltham, MA) dispenser. The assay plates were incubated at 37 C and 5% CO2 for 4hr, and then 23nL of compounds dissolved in DMSO and positive control were transferred using a Pintool station (Wako, San Diego, CA). The assay plates were incubated at 37C and 5% CO2 for 24hr. For viability read, after 23hr of compound treatment, 1uL of CellTiter-Fluor reagent (Promega Corporation, Madison, WI) was added to each well of the assay plates using Flying Reagent Dispenser (FRD, Aurora Discovery, San Diego, CA) and incubated the assay plates at 37C for 1hr. The fluorescence signal was quantified using a ViewLux plate reader (Perkin Elmer, Shelton, CT).
% is scaled to controls: 0 for no effect and ±100 for the full control effect; potency is read from the fitted curve at half-maximal effect.

Structure (SMILES) | viability change, negative = cytotoxic | Potency
C=C(C)C(=O)OCC(O)COc1ccc(C(C)(C)c2ccc(OCC(O)COC(=O)C(=C)C)cc2)cc1 (stereo not given) | 1.68% | 
O=C1C=CC(=O)N1c1ccc(Cc2ccc(N3C(=O)C=CC3=O)cc2)cc1 |  | 7.7 µM (active)
O=C(Nc1ccc(Oc2ccc(Cl)cc2)c(Cl)c1)c1cc(I)cc(I)c1O | -5.97% [at 42.5 µM] | 
C=C(C)C(=O)OCC[N+](C)(C)C | -14.6% | 
CC(C)CCCCCCCCCCCCCCC(=O)O | 5.24% | 
N=C1N=C(N)c2cc3ccccc3cc21 |  | 27.3 µM (active)
Clc1ccc2n[nH]nc2c1 | -0.685% | 
CN(C)CCCOC1(Cc2ccccc2)CCCCCC1 | 2.6% [at 42.5 µM] | 
CC(C)(C)c1ccc(C(=O)CCCN2CCC(OC(c3ccccc3)c3ccccc3)CC2)cc1 |  | 26.6 µM (active)
Cc1cccc(S(=O)(=O)O)c1C | -4.81% | 
Cc1cccc2c1cc1ccc3cccc4ccc2c1c34 | 13.1% | 
Clc1ccc2nsnc2c1NC1=NCCN1 | -1.92% [at 42.5 µM] | 
COC(=O)c1cc(Cl)ccc1OC | 0.627% [at 42.5 µM] | 
NNc1nc(-c2ccc(N)cc2)cs1 | -17.3% | 
NNc1nc(-c2ccc([N+](=O)[O-])cc2)cs1 | -29.1% | 
C[C@H]1[C@H]2CC[C@H]3[C@@H]4CC=C5C[C@@H](N(C)C)CC[C@]5(C)[C@H]4CC[C@]23CN1C | -4.59% [at 42.5 µM] | 
CC/C(=C(\c1ccc(O)cc1)c1ccc(OCCN(C)C)cc1)c1ccccc1 |  | 21.7 µM (active)
Cc1ccc(O)c2ncccc12 |  | 1.33 µM (active)
O=C(N/N=C/c1ccccc1O)c1ccncc1 | 6.59% [at 42.5 µM] | 
N#CSc1ccc(N)c([N+](=O)[O-])c1 |  | 69 µM (active)

Structure (SMILES) | viability change, negative = cytotoxic | Potency
Cc1cc(CCN2CCN(c3nsc4ccccc34)CC2)cc2c1NC(=O)CC2(C)C |  | 21.7 µM (active)
O=C1CCCc2c1cc1ccc3cccc4ccc2c1c34 | 18.7% | 
CCCCC(CC)COP(=O)(O)OCC(CC)CCCC (stereo not given) | 3.14% | 
Cc1c(C)c2c(c(C)c1O)CCC(C)(COc1ccc(CC3SC(=O)NC3=O)cc1)O2 (stereo not given) |  | inactive
O=C(NO)C1(NS(=O)(=O)c2ccc(Oc3ccc(F)cc3)cc2)CCOCC1 | -2.31% | 
Clc1ccccc1C(c1ccccc1)(c1ccccc1)n1ccnc1 |  | 13.7 µM (active)
CN(C/C=C/C#CC(C)(C)C)Cc1cccc2ccccc12 | 1.1% [at 42.5 µM] | 
CCC(C)Nc1ccc(NC(C)CC)cc1 (stereo not given) |  | 11.1 µM (active)
CC(C)(C)C(=O)OCOC(=O)[C@@H]1N2C(=O)[C@@H](NC(=O)[C@H](N)c3ccccc3)[C@H]2SC1(C)C | 1.46% [at 42.5 µM] | 
CC(C)(C)c1ccc(C(=O)O)cc1 | -2.31% | 
Oc1cccc2cc3cccc(O)c3c(O)c12 | -13.6% | 
Nc1c(Cl)cc(Cl)cc1Cl | -3.36% | 
Cc1cc(N)c(S(=O)(=O)O)cc1Cl | 1.3% | 
On1ccccc1=S |  | 1.71 µM (active)
Cc1cccc(N(C)C(=S)Oc2ccc3c(c2)C2CCC3C2)c1 (stereo not given) | 2.92% [at 42.5 µM] | 
Cc1cc(O)c(C(C)(C)C)cc1C(C)(C)C |  | 61.1 µM (active)
C/C(=C(/OCCOc1ccc(Cl)cc1)c1ccc(Cl)cc1Cl)n1ccnc1 | 13.3% [at 42.5 µM] | 
CSc1ccc(/C=C2/C(C)=C(CC(=O)O)c3cc(F)ccc32)cc1 | -18.9% [at 42.5 µM] | 
N=C1C=CC(=C(c2ccc(N)cc2)c2ccc(N)cc2)C=C1 |  | 21.7 µM (active)
COc1cc(-c2nc(NC(=O)c3cc4cc(C)cc(C)c4n3CC(=O)O)sc2CCC2CCCCC2)c(OC)cc1Cl | 24.2% | 
